Shown are actives, neighbours in structure and some others; about 2.2% of the full set was active somewhere.
FBPA Giardia inh = qHTS Assay for Inhibitors of Fructose-1,6-bisphosphate Aldolase from Giardia Lamblia; A8B2U2; purified Giardia FBPA; Potency, µM (series often up to 59.6 µM), for the others: at the highest dose activity, negative = inhibition, hits mostly inhibitors; 290,000 compounds, 0.71% hits; AID 2451, 2010; active = well fitted inhibition curve with a large enough effect; inconclusive = small, poorly fitted or top-dose-only effect, or effect the other way; note: nearly all actives have a fitted effect of over 55% in size
Target sequence (A8B2U2 whole entry, looked up): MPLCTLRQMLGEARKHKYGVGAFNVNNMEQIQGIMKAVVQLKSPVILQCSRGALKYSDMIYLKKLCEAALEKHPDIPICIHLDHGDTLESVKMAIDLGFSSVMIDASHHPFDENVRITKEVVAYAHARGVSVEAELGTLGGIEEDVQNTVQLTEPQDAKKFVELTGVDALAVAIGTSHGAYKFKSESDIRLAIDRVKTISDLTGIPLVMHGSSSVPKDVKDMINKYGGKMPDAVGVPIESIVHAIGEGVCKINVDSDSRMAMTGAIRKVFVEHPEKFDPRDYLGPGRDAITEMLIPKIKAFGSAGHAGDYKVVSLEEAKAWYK
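Giardia FBPA (40 nM reagent) was preincubated 10 min at RT with compound (up to 57.5 uM final), then substrate plus GAPDH/TPI/NAD/arsenate coupling system with diaphorase/resazurin was added; resorufin fluorescence (525/598 nm) was read after 20 min.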
Vaccinia Venus = qHTS for Stage-Specific Inhibitors of Vaccinia Orthopoxvirus: Venus Reporter Primary qHTS; Vaccinia virus Venus reporter expression, fluorescence; Potency, µM (series often up to 36.5 µM), for the others: at the top dose activity change, negative = inhibition, most hits filed as inhibitors; 330,000 compounds, 0.46% hits; AID 720580, 2013; calls by dose curve; tested in A549 cells; note: nearly all actives have a fitted effect of over 30% in size
Vaccinia mCherry = qHTS for Stage-Specific Inhibitors of Vaccinia Orthopoxvirus: mCherry Reporter Primary qHTS. Vaccinia virus mCherry reporter infection, fluorescence. AID 720579, 2013. Potency, µM (highest dose often 36.5 µM), inactives show top-dose activity change, negative = inhibition, most hits filed as inhibitors. 310,000 compounds, 0.63% hits; calls by dose curve; tested in A549 cells; note: nearly all actives have a fitted effect of over 35% in size
FMDV inh = High Throughput Screening for Foot and Mouth Disease Virus Antivirals; FMDV antiviral cell-based qHTS; Potency, µM (top dose mostly 57.9 µM), for inactives: at the highest dose activity change, negative = inhibition, usual class: inhibitors; 410,000 compounds, 1.2% hits; calls by dose curve; tested in HEK293T cells; note: read-out not given here; nearly all actives have a fitted effect of over 45% in size
* hit, by the source's call; i = inactive; ? = inconclusive; . = no result shown; ! = a repeat was not active. % is set by controls: 0 for no effect and ±100 for the full control effect; potency is the fitted concentration of half-maximal effect.

SMILES | FBPA Giardia inh | Vaccinia Venus | Vaccinia mCherry | FMDV inh
CN(C)S(=O)(=O)c1ccc(C(=O)Nc2ccnn2C2CCCCC2)cc1 | 3% | . | . | 28µM*
CCC1Oc2ccc(C)cc2N(CC(=O)N(Cc2ccc(C)o2)C2CCCC2)C1=O (configuration not stated) | 14% | -2% | -12% | 22µM*
COCc1c(C(=O)N2CCN(C3CCCC3)CC2)cnn1-c1nccc(-c2cccs2)n1 | . | -8% | -12% | 2%
COC(=O)/C=C1/SC(=NC(=O)c2ccc(F)cc2)NC1=O | 2% | -6% | i | 40µM*
C=CCNC(=S)N/N=C/c1ccc(-c2ccc(OC)cc2)o1 | -3% | ? | ? | 14µM*
CCc1nnc(NC(=O)CN2CCN(c3cccc(OC)c3)CC2)s1 | -25% | 0% | . | -23%
O=C(Oc1ccc([N+](=O)[O-])cc1)c1cc(-c2ccccc2)nc2ccccc12 | 6% | -9% | . | 20µM*
CN(c1ccccc1)S(=O)(=O)c1cccc(C(=O)N2CCN(c3ccccn3)CC2)c1 | -6% | ? | . | 40µM*
OC(CNCCC1C=Nc2ccccc21)Cn1c2ccc(Cl)cc2c2cc(Cl)ccc21 (configuration not stated) | -1% | ? | 20µM* | 0%
CCCCCc1c2c(cc(O)c1C(=O)O)OC(=O)c1c(cc(OC)cc1C(=O)CCCC)O2 | 13% | 0% | i | 32µM*!
COc1ccc2cc3[n+](cc2c1O)CCc1cc2c(cc1-3)OCO2 | . | 7% | i | 10µM*
COc1cccc(CN2CCN(c3ncccn3)CC2)c1OC | ? | . | . | -8%
CC(=O)c1ccccc1-c1csc2ncnc(Sc3nnnn3C)c12 | . | . | . | -17%
CCc1ccc(CN2CCC(n3nccc3NC(=O)c3ccccc3OC)CC2)o1 | . | -22% | -10% | -29%
Cc1cc(Sc2nc(NC(C)C)nc(NC(C)C)n2)nc(Cl)n1 | -2% | ? | 7.9µM* | 2%
COc1ccc(-c2nn3c(-c4cc(C)[nH]n4)nnc3s2)cc1 | . | -19% | -27% | .
COc1ccc(CCNC(=O)C(=O)c2c[nH]c3ccccc23)cc1 | . | -19% | -27% | 3%
Cc1nc2cc(NC(=O)[C@@H]3C[C@@H](Sc4ccccn4)CN3Cc3cccc(Cl)c3)ccc2s1 | . | 2% | -8% | 5%
CCCn1c2ccccc2c2nnc(SCC(=O)Nc3ncccn3)nc21 | 1% | 11µM* | . | -9%
Cc1ccc(S(=O)(=O)c2ccc([N+](=O)[O-])o2)cc1 | . | ? | ? | 18µM*
C/C(CC(=O)Nc1ccc(Cl)c(C(F)(F)F)c1)=N\NC(N)=S | -14% | ? | 18µM* | -17%
COc1ccc2c(c1)c1nnc(SC(C)C)nc1n2C | . | -8% | -9% | .
COc1cc(OC)cc(-c2nnc3n2N=C(c2ccccc2OC)CS3)c1 | -21% | . | . | .
O=C(CCS(=O)(=O)c1ccc(Br)cc1)Nc1ccc(Cl)c(C(F)(F)F)c1 | . | ? | 11µM* | -14%
Cc1ccc(C)c(SCC(=O)Nc2cccc(S(=O)(=O)NC3=NCCCCC3)c2)c1 | -5% | -17% | i | -10%
SMILES | FBPA Giardia inh | Vaccinia Venus | Vaccinia mCherry | FMDV inh
Cc1ccc(C(=O)Nc2ccccc2C(=O)OCc2cc(=O)n3nc(C(C)C)sc3n2)cc1 | . | -2% | -10% | -24%
COC/C=C/C1=CC2=CC(=O)C(C)(OC(=O)c3cnc4ccccc4n3)C(=O)C2=CN1Cc1ccc(OC)cc1 (configuration not stated) | ? | -26% | -10% | -21%
Cc1ccc(C)c(N2CCN(c3ncnc4c3cnn4-c3ccccc3)CC2)c1 | 3% | -13% | 3% | ?
COc1ccc(C2=Nn3c(nnc3-c3cccc(OC)c3OC)SC2)cc1OC | 8% | . | . | .
CC(C)c1ccc(N2C(=O)NC(=O)/C(=C/C=C/c3ccco3)C2=O)cc1 | -5% | 42% | 4% | 13µM*
COc1cccc(CN2CCCC(c3nc(C)ncc3-c3ccc(F)cc3)C2)c1OC (configuration not stated) | . | -17% | i | -10%
COc1ccc(OC)c(NC(=O)c2cccc(N3C(=O)C4C5C=CC(C6CC56)C4C3=O)c2)c1 (configuration not stated) | . | . | . | 25µM*
S=C(Nc1ccc(Nc2ccccc2)cc1)NC1CCCCCC1 | 0% | -24% | ? | 28µM*
COc1ccc(CCNC(=O)c2ccc(N(C)S(=O)(=O)c3ccc(C)cc3)cc2)cc1 | -7% | -27% | ? | ?
CC(C)(C)NC(=O)COC(=O)c1ccccc1Oc1ccccc1 | 8% | -4% | i | -8%
O=C(O)C1(C(=O)O)CCCC1 | . | -8% | i | -8%
Cc1ccc(NC(=O)c2cccnc2)cc1S(=O)(=O)N1CCOCC1 | . | -5% | i | -16%
Oc1ccc(C[C@H]2CN([C@@H](Cc3ccccc3)CN3CCCC3CN3C(=S)NC[C@@H]3Cc3ccccc3)C(=S)N2CC2CCCCC2)cc1 (some centres not stated) | . | -10% | 1% | 0%
Cn1ncc(N=Cc2ccccc2)c1C(N)=O | -25% | 2% | . | 8%
CN(CC(=O)O)S(=O)(=O)/C=C/c1ccccc1 | 0% | -4% | i | -14%
CCc1c(C)sc2c1CCN(C(=O)Nc1ccccc1C(=O)OC)C2c1ccc(F)cc1 (configuration not stated) | . | -1% | -5% | -30%
Cc1cc(C)nc(N(C#N)CN2C(=O)c3ccccc3S2(=O)=O)n1 | 6% | -27% | . | 40µM*
COc1ccc(C(=O)Nc2nnc(S(=O)(=O)N(C)c3ccc(C)cc3)s2)cc1 | . | -19% | -17% | 23%
CC(=O)c1cccc(OCC(=O)c2cc(C)n(-c3cc(C)on3)c2C)c1 | ? | -26% | -9% | 22µM*
O=C(N/N=C/c1c(O)ccc2ccccc12)c1cccc(C(F)(F)F)c1 | ? | ? | 3.5µM* | ?
C=C1C(=O)OC2C=C(C)CCC=C(C)CCC12 (configuration not stated) | -1% | . | . | -20%
Cc1ccc(Cl)cc1N1CCN(C(=O)C2CCN(S(C)(=O)=O)CC2)CC1 | 2% | -7% | i | ?
CCc1nnc(NC(=O)c2nc(S(=O)(=O)Cc3ccccc3)ncc2Cl)s1 | . | -6% | i | -69%
O=S(=O)(NCCC(c1ccc(F)cc1)c1ccco1)c1ccccc1 (configuration not stated) | -3% | -24% | -29% | 4.5µM*

Bioassay records: PubChem, National Center for Advancing Translational Sciences (NCATS)
